Bioassay records as filed in PubChem BioAssay.
Hits are enriched below; roughly 11% of the tested compounds scored in any of these assays.
G9a inh = G9a (human) methyltransferase inhibition; 350,000 tested, 8.8% active; G9a H3K9 monomethylation, AlphaScreen, 2 h; AID 504332; Potency, µM (highest dose often 102 µM), inactives show at the highest dose activity, negative = inhibition, usual class: inhibitors; note: potency is the fitted concentration of half-maximal effect; % is set by controls: 0 for no effect and ±100 for the full control effect; nearly all actives have a fitted effect of over 75% in size
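Readings reflect AlphaScreen signal from monomethyl-H3K9 antibody detection. HMT at 20 nM; substrate b-H3K9 500 nM; cofactor SAM 20 uM; 2 h RT reaction; compounds tested as titrations in qHTS with 15 min preincubation.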
HP1b binding inh = HP1-beta chromodomain-methylated histone interaction inhibition. AID 540317. AlphaScreen HP1-beta / biotin-H3K9me3 peptide binding. 390,000 tested, 0.56% active. Potency, µM (series often up to 114 µM), for the others: at the top dose activity change, negative = inhibition, hits mostly inhibitors. P83916; note: potency is the fitted concentration of half-maximal effect; nearly all actives have a fitted effect of over 70% in size
Target sequence (P83916 whole entry, looked up): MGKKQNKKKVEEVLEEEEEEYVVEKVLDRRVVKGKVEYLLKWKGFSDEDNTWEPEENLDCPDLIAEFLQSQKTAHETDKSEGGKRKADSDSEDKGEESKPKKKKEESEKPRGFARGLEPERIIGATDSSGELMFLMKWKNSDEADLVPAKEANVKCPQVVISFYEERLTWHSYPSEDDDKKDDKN
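AlphaScreen: HP1-beta (50 nM) preformed 30 min with biotin-H3(1-18)K9me3 peptide (50 nM) in PBS pH 7.4, 0.01% Tween-20. Compound added for 30 min at RT, then streptavidin donor/nickel chelate acceptor beads (10 ug/mL) for 30 min.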
JMJD2A Tudor inh = JMJD2A Tudor domain (human) inhibition; 390,000 tested, 4.4% active; AlphaScreen JMJD2A-Tudor / H3K4me3 peptide binding; O75164; AID 504339; Potency, µM (series often up to 114 µM), inactives show top-dose activity change, negative = inhibition, hits mostly inhibitors; note: potency is the fitted concentration of half-maximal effect; % is set by controls: 0 for no effect and ±100 for the full control effect; nearly all actives have a fitted effect of over 50% in size
BAZ2B block = inhibitors of human BAZ2B bromodomain | AlphaScreen BAZ2B-H3K14Ac peptide displacement | 360,000 tested, 4.4% active | Potency, µM (series often up to 114 µM), inactives show top-dose activity change, negative = inhibition, usual class: inhibitors; note: potency is the fitted concentration of half-maximal effect; % is set by controls: 0 for no effect and ±100 for the full control effect; nearly all actives have a fitted effect of over 60% in size
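Protein-peptide AlphaScreen: BAZ2B 50 nM, b-H3K14Ac 50 nM, 1x PBS pH 7.4 + 0.01% Tween-20. Preincubation 30 min RT; cpd 30 min RT (top 110 uM); beads 20 min RT, light-protected.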
PI5P4Ka inh = blocks human PI5P4K alpha kinase activity. AID 652105. P48426. max response, %. 330,000 tested, 1.2% active. PI5P4Kalpha enzyme, ADP-Glo luminescence, 60 min; active compounds read low; active = max response of -50% or lower; inconclusive = between -30% and -50%; inactive = -30% or higher; note: value at the top dose of about 77 µM; % is set by controls: 0 for no effect and ±100 for the full control effect
Target sequence (P48426 whole entry, looked up): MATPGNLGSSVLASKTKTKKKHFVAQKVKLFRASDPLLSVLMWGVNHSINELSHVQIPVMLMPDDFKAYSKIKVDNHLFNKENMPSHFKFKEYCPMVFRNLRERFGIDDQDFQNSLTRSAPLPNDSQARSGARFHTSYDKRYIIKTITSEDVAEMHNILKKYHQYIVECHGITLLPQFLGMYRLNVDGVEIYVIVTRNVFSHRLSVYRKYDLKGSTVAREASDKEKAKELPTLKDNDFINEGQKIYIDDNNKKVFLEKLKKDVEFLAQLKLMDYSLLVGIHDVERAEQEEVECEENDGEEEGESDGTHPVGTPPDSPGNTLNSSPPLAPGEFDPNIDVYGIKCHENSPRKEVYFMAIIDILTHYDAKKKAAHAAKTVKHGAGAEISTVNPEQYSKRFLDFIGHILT
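Quantitative HTS of the MLSMR library against PI5P4Kalpha with substrate. ATP added last at 5 microM final; room temperature, 60 minutes. Remaining ATP depleted, ADP converted and read as luminescence.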
L3MBTL1 inh = inhibitors of human L3MBTL1 | Potency, µM (titrated, usually from 57.1 µM), for inactives: at the highest dose activity, negative = inhibition, usual class: inhibitors | AlphaScreen L3MBTL1–H3K9me1 peptide binding | Q9Y468 | AID 485360 | 230,000 tested, 0.66% active; note: potency is the fitted concentration of half-maximal effect; % is set by controls: 0 for no effect and ±100 for the full control effect; nearly all actives have a fitted effect of over 60% in size
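L3MBTL1 (50 nM) pre-complexed 30 min with biotinylated H3(1-15)K9me1 peptide (75 nM), then compounds added for 30 min at room temperature; AlphaScreen streptavidin donor/nickel chelate acceptor beads (10 ug/mL final) read after 30 min dark incubation.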
Starred values were filed as active, the others as inactive; ? = inconclusive; nt = no result given; [ ] = another dose, or the depositor's remark. Unless noted, calls come from the whole dose curve; as a rule, active = well fitted inhibition curve with a large enough effect; inconclusive = small, poorly fitted or top-dose-only effect; inactive = no such curve, though single readings can be large or run the other way.

SMILES | G9a inh | HP1b binding inh | JMJD2A Tudor inh | BAZ2B block | PI5P4Ka inh | L3MBTL1 inh
COCCn1c(=O)c(-c2ccc(F)cc2)nc2cnc(OC)nc21 | 4.6%[0.501 µM] | nt | nt | nt | nt | nt
COc1ccc(NC(=O)CSc2nc(-c3ccc(OC)cc3)cc(=O)[nH]2)cc1 | 35.9%[59 µM] | 42.3% | -5.2% | 19.7% | nt | nt
Cc1ccc2nc(SCC(=O)c3cc(C)n(C)c3C)[nH]c2c1 | -19.0% | -15.0% | -19.8% | -37.4% | -12.3 | nt
CC(C)C(=O)N1CCN(c2nc(-c3ccc(Cl)cc3)cs2)CC1 | ? | 14.1% | -18.0% | -21.7% | -2.4 | 7.7%
O=C(Cn1cc(S(=O)(=O)c2ccccc2)c(=O)c2cc(Cl)ccc21)Nc1ccc2c(c1)OCO2 | -5.1%[59 µM] | 38.0% | -1.0% | 0.4% | nt | nt
CCCCN(C/C=C/c1ccccc1OC)Cc1ccccc1 | 17.8µM* | ? | 1.26µM* | ? | 4.9 | -2.4%
Cc1ccc(C(=O)Oc2oc(-c3ccco3)nc2C=Nc2ccc(Cl)cc2)cc1 | 50.1µM* | 17.9% | -7.6% | -4.1% | 6.9 | 0.1%
CCN1CCN(c2ccc(S(=O)(=O)N3CCCCC3)cc2NC(=O)c2cccc(C)c2)CC1 | 50.1µM* | -8.0% | -33.8% | -33.7% | -2.5 | -5.9%
Cc1nnnn1/C(=C\c1ccccc1)C(=O)OCC(=O)NC1CCCCC1 | 50.1µM* | 9.1% | -15.2% | 11.0% | 3.2 | 3.0%
O=C(CCNS(=O)(=O)c1ccc2c(c1)CCN2C(=O)C1CC1)Nc1ccc(F)cc1F | 1.3%[59 µM] | 28.8%[57 µM] | -8.1% | 2.7% | nt | nt
CCc1ccc(Nc2n[n+](-c3ccccc3)c(-c3cccc(C)c3)s2)cc1 | 7.6%[2.33 µM] | 11.4% | 79.4µM* | 35.5µM* | -25.3 | -10.6%
CCCOc1ccc(C(=O)NCC2OCCc3ccccc32)cc1 (configuration not stated) | -5.1%[59 µM] | 13.1% | -10.7% | 10.6% | nt | nt
Cc1nn(Cc2ccc(F)cc2)c(Cl)c1/C=N/NC(=O)c1ccccc1 | -18.5% | 21.3% | 11.0% | -11.8% | -4.1 | -5.4%
O=C(O)CC1CCC(=C(Cl)Cl)C1 (configuration not stated) | 44.7µM* | 11.8% | -21.4% | ? | nt | -15.0%
O=C(NCCc1nc2ccccc2n1CCOc1ccccc1)C1CCCCC1 | nt | 23.4%[57 µM] | -11.5%[57.1 µM] | nt | nt | nt
c1ccc(CN(Cc2ccco2)C(c2ccncc2)c2nnnn2C2CCCC2)cc1 (configuration not stated) | 20µM* | -3.2% | ? | ? | nt | ?
CCOC(=O)c1c(NC(=O)C2C3C=CC(C3)C2C(=O)O)sc2c1CC(C)CC2 (configuration not stated) | ? | 48.6% | -27.1% | -27.2% | -3.1 | -3.9%
COC1=CC(=Cc2c(N)n3nc(CC(=O)N4CCOCC4)sc3nc2=O)C=C(OC)C1=O | ? | 3.2%[57 µM] | ? | 44.7µM* | -63.8* | nt
CC1CC(O)CC(C)(C)C1 (configuration not stated) | 0.4%[12.7 µM] | nt | nt | nt | nt | nt
Cc1ccc(/C=C/C(=O)Nc2cccnc2)o1 | 3.55µM* | ? | ? | 1.1% | ? | -15.9%
COc1ccccc1CNC(=O)CN1C(=O)CSc2ccc(S(=O)(=O)N3CCCCC3)cc21 | -3.7%[59 µM] | 13.8% | -25.1% | -6.8% | nt | nt
COc1ccc(C)cc1NC(=O)c1cc(S(=O)(=O)N2CCc3ccccc3C2)ccc1F | -3.1%[59 µM] | -2.0% | -19.0% | -0.1% | nt | nt
CC1=NOC(=O)/C1=C/c1ccc(O)c(Cl)c1 | 50.1µM* | 9.9% | -17.4% | 50.1µM* | -10.4 | nt
C=CCOc1ccc(CNn2cn[nH]c2=S)cc1OC | 3.16µM* | 24.0% | 22.4µM* | -0.5% | nt | 10.3%
CCN1CCN(c2ccc(N=Cc3ccc(O)cc3O)cc2)CC1 | nt | ? | ? | 31.6µM* | -20.9 | -16.0%
SMILES | G9a inh | HP1b binding inh | JMJD2A Tudor inh | BAZ2B block | PI5P4Ka inh | L3MBTL1 inh
O=C(CSc1nc2ccsc2c(=O)n1Cc1ccccc1F)NCc1ccccc1Cl | 3.7%[59 µM] | -2.8% | -11.0% | -2.8% | nt | nt
Cc1cc(=O)[nH]c(-n2[nH]c(C)cc2=O)n1 | -40.2%[0.0925 µM] | 48.3% | 44.7µM* | 11.2µM* | 4.7 | -3.6%
O=C(Nc1nc(-c2ccccn2)cs1)c1ccc(F)c(S(=O)(=O)N2CCOCC2)c1 | 7.08µM* | ? | 50.1µM* | 28.2µM* | ? | ?
O=C(CN1CCN(S(=O)(=O)c2ccc(Cl)cc2)CC1)Nc1ccc2c(c1)OCCO2 | 50.1µM* | 7.7% | -17.8%[11.4 µM] | -7.3% | 1.2 | -3.6%
CCOc1ccc(CNC(=O)c2cc3ccccn3n2)cc1OC | -22.5%[59 µM] | 9.9% | -13.3% | -9.7% | nt | nt
Cc1ccc(C)c(OCC(=O)Nc2ccc(N3CCOCC3)cc2)c1 | 31.6µM* | -15.5% | ? | ? | 10.5 | -19.9%
COc1ccccc1N1CCN(/N=C/C=C\c2ccccc2[N+](=O)[O-])CC1 | 8.91µM* | 14.1µM* | 22.4µM* | 12.6µM* | -3.7 | ?
CCn1c2c(c(=O)n3ncc(C(=O)Nc4ccc(F)cc4Cl)c13)CN(Cc1ccc(OC)cc1)CC2 | ? | 18.9%[57 µM] | -33.5% | -17.8% | nt | nt
COc1ccc(Cl)cc1NC(=O)CN(C)S(=O)(=O)c1ccc2c(c1)CCCN2C(C)=O | -31.2%[59 µM] | 25.8%[57 µM] | -11.3% | 3.0% | nt | nt
COC/C=C/C1=CC2=CC(=O)C(C)(OC(=O)c3ccco3)C(=O)C2=CO1 (configuration not stated) | ? | nt | nt | 50.1µM* | nt | nt
O=C(CSc1cn(CC(=O)N2CCCCC2)c2ccccc12)Nc1ccccc1F | -8.2%[59 µM] | 32.7% | -20.9% | ? | nt | nt
O=c1[nH]nc(CNc2ccc(O)cc2)c2ccccc12 | 11.2µM* | 9.9% | -20.7% | ? | -20.4 | nt
Cc1noc(NS(=O)(=O)c2ccc(NC(=O)c3ccc(N4C(=O)c5ccccc5C4=O)cc3)cc2)c1C | 2.1% | -5.0% | -35.4% | 50.1µM* | -2.4 | nt
COC(=O)c1cc2c(-c3ccccc3)c(C)c3ccccn3c-2c1C(=O)OC | 14.1µM* | ? | 44.7µM* | 14.1µM* | 0.6 | nt
COC(=O)c1ccccc1NC(=S)NC(NC(=O)COc1ccccc1)C(Cl)(Cl)Cl (configuration not stated) | 2.24µM* | -20.4% | -25.3% | 12.6% | 1.7 | 0.1%
CCOC(=O)N1CCN(c2nc(-c3ccc(Cl)cc3)cs2)CC1 | 11.2µM* | 54.5% | -6.7% | -12.7% | nt | -4.8%
